This is an account of results in PubChem BioAssay AID743318 (Broad Institute, 2014).

The structures appear in SMILES notation. Measured potencies and affinities stand elsewhere. Unmarked numbers belong to inactive results. Active and inactive are the calls of the source.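 How the source made its calls: active means cytotoxic signal drop whose half-maximal concentration is at most twice the top valid dose; inconclusive means flat drop between 30% and 70%, or poor fit; inactive means the rest.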

A short description of the assay: loss of A549 viability via ATP – cell-based, plate reader, dry powder, set 7, cytotoxicity control, dose response (AID 743318). Particulars: CellTiter-Glo ATP luminescence, 72 h; series mostly up to 26 µM; activity change, negative = cytotoxic: at the top concentration. (In general: ATP-based viability assays read luminescence as a measure of living cells.)
With `CC(C)(C)c1ccc(OCCn2cnc3ccccc32)cc1`, the “activity change, negative = cytotoxic” value was 21.2%.

In the case of `Cc1ccc(C(C)C)c(OCCn2c(CO)nc3ccccc32)c1`, the “activity change, negative = cytotoxic” value was 22.9%.

For `c1ccc(OCCn2cnc3ccccc32)cc1`, the “activity change, negative = cytotoxic” value was -11.2%.

With `Cc1ccc(OCCn2c(=S)[nH]c3ccccc32)c(C(C)C)c1`, the call was inactive.

With `Cc1ccc(C(C)C)c(OCCn2c(=S)[nH]c3c(Cl)cccc32)c1`, the “activity change, negative = cytotoxic” value was -13.5%.

In the case of `Cc1cccc2[nH]c(=S)n(CCOc3ccccc3)c12`, the “activity change, negative = cytotoxic” value was 8.58%.

As for `S=c1[nH]c2ccccc2n1CCOc1ccccc1`, the “activity change, negative = cytotoxic” value is -16.9%.

In the case of `Cc1ccc(OCCn2cnc3ccccc32)cc1`, the “activity change, negative = cytotoxic” value is 31.7%.

Regarding `Fc1cccc2c1[nH]c(=S)n2CCOc1ccccc1`, the outcome was inactive.

Take `CC(C)(C)c1ccc(OCCn2c(=S)[nH]c3ccccc32)cc1`: the “activity change, negative = cytotoxic” value is 18.4%.

`Cc1cccc(OCCn2c(=S)[nH]c3cc(F)ccc32)c1`: the outcome was inactive.

For `COc1ccccc1OCCn1c(=S)[nH]c2ccccc21`, the “activity change, negative = cytotoxic” value was 16.9%.

`Cc1ccc(C(C)C)c(OCCn2c(=S)[nH]c3c(C)cccc32)c1`: the “activity change, negative = cytotoxic” value is -0.991%.

With `Cc1ccc(C(C)C)c(OCCn2c(=S)[nH]c3c(F)cccc32)c1`, the “activity change, negative = cytotoxic” value is 10.1%.

Take `Cc1ccc(OCCn2c(SCCO)nc3ccccc32)c(C(C)C)c1`: the “activity change, negative = cytotoxic” value is -1.13%.

`Cc1ccc(OCCn2c(=S)[nH]c3ccccc32)c(C)c1`: the “activity change, negative = cytotoxic” value is 18.5%.

Turning to `Fc1ccc2c(c1)[nH]c(=S)n2CCOc1ccccc1`, the compound was classed as inactive.

`Cc1ccc(OCCn2c(C)nc3ccccc32)cc1`: the “activity change, negative = cytotoxic” value is 26.1%.

`Cc1ccc(C(C)C)c(OCCn2c(=S)[nH]c3cccc(C)c32)c1`: the “activity change, negative = cytotoxic” value was -17.9%.

Turning to `O=c1[nH]c2ccccc2n1CCOc1ccccc1`, the “activity change, negative = cytotoxic” value is 22.5%.

Turning to `Cc1ccc(OCCn2c(=S)[nH]c3ccccc32)cc1`, the “activity change, negative = cytotoxic” value is 9.56%.

Take `Cc1ccccc1OCCn1c(=S)[nH]c2ccccc21`: the “activity change, negative = cytotoxic” value is -0.861%.

Consider `Cc1ccc(C(C)C)c(OCCn2c(=S)[nH]c3ccc(Cl)cc32)c1`, for which the “activity change, negative = cytotoxic” value is -15.5%.

In the case of `COc1ccc(OCCn2c(=S)[nH]c3ccccc32)cc1`, the “activity change, negative = cytotoxic” value was -10.1%.

Regarding `Cc1cccc(OCCn2c(=S)[nH]c3c(F)cccc32)c1`, the result was inactive.
